# Results taken from PubChem BioAssay AID588397 (National Center for Advancing Translational Sciences (NCATS), 2011).
# Several values for one entry are separate records, joined by “and”; a condition that tells them apart may be missing. Equal values may be shown once. Screen size: about 1,300 compounds; about 1,000 (77%) were called active. Roughly 7% stayed inconclusive and do not appear here. The set was probably picked from earlier hits. The list shows a part of the results. Unmarked numbers belong to inactive results. Calls follow the shape of the dose curve; as a rule, active = well fitted inhibition curve with a large enough effect; inconclusive = small, poorly fitted or top-dose-only effect; inactive = no such curve, though single readings can be large or run the other way.
# Assay: qHTS of small molecules that selectively kill Giardia lamblia: Hit Validation.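 Also: viability measured as ATP content by luminescence so killing lowers signal; trophozoites exposed to compounds for 48 h anaerobically at 37 °C; nearly all actives have a fitted effect of over 65% in size.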
# Conditions: Giardia lamblia trophozoite viability, dose-response; series mostly up to 38.3 µM; activity change, negative = killing: at the top concentration
# Outline: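 Giardia lamblia trophozoites (100 cells/well) were incubated with compounds for 48 h at 37 deg C under anaerobic conditions. Viability was read as ATP content by one-step luminescence after 15-30 min at room temperature.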
# % is scaled to controls: 0 for no effect and ±100 for the full control effect; potency is read from the fitted curve at half-maximal effect.
Compound,Potency,"activity change, negative = killing [%]"
COc1ccccc1NCCC(=O)OCC(=O)NC1CCCCCC1,–,-3.6
CC(Oc1cccnc1[N+](=O)[O-])C(=O)Nc1ccc(F)cc1 (configuration not stated),5.16 µM (active),–
COc1ccc(-c2ccc([C@H]3[C@@H]4C=CCC[C@@]4(C)C(=O)N3Cc3ccccc3)c(F)c2)cc1OC,–,-4.14
Cc1cccc(N=Nc2c(C)c(C#N)c(O)[nH]c2=O)c1,3.65 µM (active),–
O=C(N/N=C/c1ccc([N+](=O)[O-])s1)c1ccccc1,1.63 µM (active),–
CN(C)CCCN(C(=O)c1cc2cc([N+](=O)[O-])ccc2s1)c1nc2cc3c(cc2s1)OCCO3,1.63 µM (active),–
Cc1nc2c(N=Nc3ccccc3F)c(N)nn2c(N)c1C#N,4.6 µM (active),–
CC(=O)c1c(C)n([O-])c2cc(F)c(F)cc2[n+]1=O,4.1 µM (active),–
CCOC(=O)N1CCN(C(=O)c2cc(-c3ccc(OCC)cc3)nc3ccccc23)CC1,2.9 µM (active),–
CN(C)c1nc(=Nc2cccc(Cl)c2)ss1,11.6 µM (active),–
COc1ccc(C2=NCCn3c2c2ccc(C(F)(F)F)cc2[n+]3[O-])cc1,0.0729 µM (active),–
CC(NC(=O)Cn1cc(Br)c([N+](=O)[O-])n1)c1ccccc1 (configuration not stated),0.516 µM (active),–
O=C(Nc1nc2c(F)cccc2s1)c1ccc([N+](=O)[O-])o1,1.03 µM (active),–
COc1ccc(-n2nc([N+](=O)[O-])c(=NC3CCN(Cc4ccccc4)CC3)n2O)cc1,0.729 µM (active),–
O=C(Nc1ncc([N+](=O)[O-])s1)c1ccccc1Br,0.206 µM (active),–
Cc1ccc(NC(=O)c2ccc([N+](=O)[O-])o2)cc1S(=O)(=O)N1CCOCC1,0.729 µM (active),–
O=[N+]([O-])c1ccccc1S(=O)(=O)Oc1ccccc1/C=N/n1cnnc1,2.05 µM (active),–
O=C(Nc1ccc2oc(-c3cccnc3)nc2c1)c1ccc([N+](=O)[O-])o1,0.918 µM (active),–
COC(=O)[C@@]1(Cc2ccc(OC)cc2)[C@H]2c3cc(C(=O)N4CCCC4)n(CCn4cc([N+](=O)[O-])nc4C)c3C[C@H]2CN1C(=O)c1ccccc1,0.206 µM (active),–
C[C@@H]1[C@H]2[C@@H](O[C@@H]3O[C@H](CO)[C@@H](O)[C@H](O)[C@H]3O)OC=C(C(=O)O)[C@H]2C[C@@H]1O,–,-3.42
Cc1ccc(C2=NCCn3c2c2ccc([N+](=O)[O-])cc2[n+]3[O-])cc1,1.3 µM (active),–
O=C(Nc1cc([N+](=O)[O-])c2[nH]c(=O)c3ccccc3c2c1)C(F)(F)F,1.03 µM (active),–
O=C(Nc1ccc(Br)cn1)c1ccc([N+](=O)[O-])o1,1.63 µM (active),–

Compound,Potency,"activity change, negative = killing [%]"
CC(NC(=O)COc1cccnc1[N+](=O)[O-])c1ccc(Cl)cc1 (configuration not stated),5.16 µM (active),–
CCc1ccccc1NC(=O)CC(NCc1ccccc1)C(=O)O (configuration not stated),–,-10.3
COc1cc(/C=C2\SC(=O)N(Cc3ccc(F)cc3)C2=O)cc([N+](=O)[O-])c1O,1.83 µM (active),–
CCOC(=O)Cn1c(=NC(=O)c2ccc([N+](=O)[O-])s2)sc2ccccc21,1.83 µM (active),–
Cc1cccc(CCN=c2c([N+](=O)[O-])nn(-c3ccccc3)n2O)c1,2.9 µM (active),–
O=C(Nc1ccc2c(c1)nc1n2CCSC1)c1ccco1,4.6 µM (active),–
O=C(NCCO)c1ccc2c3n(nc2c1)-c1ccccc1CO3,3.26 µM (active),–
COCCNc1cc(NCCOC)c([N+](=O)[O-])cc1[N+](=O)[O-],1.45 µM (active),–
CC(C)(C)c1cc(C(=O)N/N=C/c2ccc([N+](=O)[O-])s2)n[nH]1,3.65 µM (active),–
COc1ccc(NC(=O)OCCn2c([N+](=O)[O-])cnc2C)cc1,0.65 µM (active),–
CC(=O)Oc1ccc2c(=O)c(Oc3ccccc3[N+](=O)[O-])coc2c1,3.26 µM (active),–
COc1ccc(CCNC(=O)C23CCC(C)(C(=O)C2=O)C3(C)C)cc1OC (configuration not stated),–,-8.09
[O-][n+]1c2cc(C(F)(F)F)ccc2c2n1CCN=C2c1ccc(Cl)cc1,0.41 µM (active),–
O=[N+]([O-])c1ccc(CN2CCN(c3ccccc3Cl)CC2)o1,0.65 µM (active),–
Cc1ccc(-c2[nH][nH]c(=O)c(=O)c2N=Nc2ccccc2)cc1,1.3 µM (active),–
COc1ccc(CCNc2oc(COc3ccc(Br)cc3)nc2C#N)cc1OC,–,-29.8
COc1ccc(S(=O)(=O)N2CCN(C(=O)c3ccc([N+](=O)[O-])o3)CC2)cc1,1.3 µM (active),–
CCOC(=O)C1=C(C)N=c2s/c(=C/c3cccc([N+](=O)[O-])c3O)c(=O)n2C1c1ccccc1 (configuration not stated),2.31 µM (active),–
O=[N+]([O-])c1ccc(/C=[N+](\[O-])[C@@H]2CCCC[C@@H]2/[N+]([O-])=C/c2ccc([N+](=O)[O-])o2)o1,0.65 µM (active),–
CC(C)CC(=O)Nc1ncc([N+](=O)[O-])s1,0.206 µM (active),–
COc1cc(/C=C2\SC(=O)N(c3ccc(Cl)cc3)C2=O)cc([N+](=O)[O-])c1O,4.1 µM (active),–
COc1ccccc1NC(=O)c1ccc([N+](=O)[O-])o1,1.45 µM (active),–
O=[N+]([O-])c1ncc(Br)cc1Nc1ccccc1,0.516 µM (active),–

Compound,Potency,"activity change, negative = killing [%]"
NCCCn1c(C(=O)c2ccc(Cl)cc2)c2ccc([N+](=O)[O-])cc2[n+]1[O-],3.26 µM (active),–
O=[N+]([O-])c1ccc(/C=C/c2ccnc3ccccc23)c([N+](=O)[O-])c1,7.29 µM (active),–
O=C(CNc1cccc([N+](=O)[O-])c1)N/N=C/c1ccc([N+](=O)[O-])o1,0.516 µM (active),–
CC[C@]1(C(=O)OC)[C@H]2C(=O)N(C)C(=O)[C@H]2[C@H]2CN(C)C(=NC)N21,–,-4.23
Cn1nc(-c2ccncc2)nc2c(=O)n(C)c(=O)nc1-2,1.16 µM (active),–
O=[N+]([O-])c1ccc(CSc2nnc(-c3cccnc3)o2)cc1,3.65 µM (active),–
O=[N+]([O-])c1cncc([N+](=O)[O-])c1Nc1ccccc1Cl,5.16 µM (active),–
Cc1ccc(OCC(=O)Nc2cc(S(=O)(=O)N3CCOCC3)ccc2Cl)c([N+](=O)[O-])n1,4.1 µM (active),–
Cc1ccc(CNC(=O)c2ccc([N+](=O)[O-])o2)cc1,1.83 µM (active),–
NC(=O)c1ccc(Nc2ccc([N+](=O)[O-])cc2[N+](=O)[O-])cc1,2.9 µM (active),–
Cc1ccc(CCNC(=O)CN2C(=O)COc3ccc(S(=O)(=O)N4CCOCC4)cc32)cc1,–,-1.26
O=C(Oc1cccc2c(O)cccc12)c1ccccc1Cl,–,-9.35
CN(C)c1ccc(/C=C/c2ccc3ccccc3n2)cc1,0.46 µM (active),–
CCCCCCSc1ccc([C@H]2N[C@@](Cc3ccccc3)(C(=O)OC)[C@H]3C(=O)N(C)C(=O)[C@@H]23)cc1,–,-9.35
CSCCC(NC(=O)c1ccco1)C(=O)OCc1cc([N+](=O)[O-])cc2c1OCOC2 (configuration not stated),4.6 µM (active),–
O=[N+]([O-])c1ncccc1Oc1nc(-c2cccnc2)nc2ccccc12,2.05 µM (active),–
Cc1ccc(NC(=O)COc2cccnc2[N+](=O)[O-])cc1S(=O)(=O)N1CCCCC1,4.1 µM (active),–
Cc1ccn(-c2ccc(NC(=O)c3cccs3)cc2)n1,16.3 µM (active),–
CCCCCN=Cc1c(C)[nH]n(-c2nc3ccccc3s2)c1=O,3.26 µM (active),–
CC(NC(=O)COc1cccnc1[N+](=O)[O-])c1ccc(F)cc1 (configuration not stated),5.79 µM (active),–
O=[N+]([O-])/C(Cl)=C(/NCCO)C(Cl)=C(Cl)Cl,0.259 µM (active),–
COc1ccc(C(=O)Nc2ccc(C)cn2)c(OC)c1,0.579 µM (active),–
CC(NC(=O)c1ccc([N+](=O)[O-])o1)C12CC3CC(CC(C3)C1)C2 (configuration not stated),0.918 µM (active),–

Compound,Potency,"activity change, negative = killing [%]"
O=C(Nc1nnc(SCC(=O)N2CCOCC2)s1)c1ccccc1,5.16 µM (active),–
CC(NC(=O)COc1cccnc1[N+](=O)[O-])c1ccc(Cl)cc1Cl (configuration not stated),3.26 µM (active),–
COC(=O)c1ccc2cc(OC)cc([N+](=O)[O-])c2n1,5.79 µM (active),–
O=C1S/C(=C\c2ccc(O)c([N+](=O)[O-])c2)C(=O)N1Cc1cccc([N+](=O)[O-])c1,0.818 µM (active),–
Fc1ccc(CN2CC[C@H]3C=CCc4cccc(c43)C2)cc1,–,-8.09
CCN1C[C@@H]2[C@@H]3C(=O)N(C)C(=O)[C@@H]3[C@](C)(C1=O)N2C(=O)c1ccc(Cl)c(Cl)c1,–,-11.8
CCN(CC)C(=O)CSc1nnc2nnc3cc(Cl)ccc3n12,1.3 µM (active),–
Cc1ccc(OCC(=O)c2cc(C)n(Cc3ccco3)c2C)c([N+](=O)[O-])n1,1.16 µM (active),–
O=C(/C=C/c1ccc([N+](=O)[O-])s1)N1CCCC1,1.83 µM (active),–
N#Cc1nc(-c2ccc(OCc3ccccc3)cc2)oc1N1CCC(C(N)=O)CC1,–,1.62
N#Cc1c(Nc2ccccc2)[n+]([O-])c2ccc(Cl)cc2[n+]1[O-],1.63 µM (active),–
O=C(Nc1cccc(S(=O)(=O)N2CCCCC2)c1)c1ccc([N+](=O)[O-])o1,0.729 µM (active),–
O=C(Nc1ncc([N+](=O)[O-])s1)c1cccs1,460 nM (active) and 729 nM (active),–
CCC(=O)N1CCN(c2ccccc2NC(=O)c2ccc([N+](=O)[O-])o2)CC1,0.818 µM (active),–
NCCCn1c(C(=O)c2cc(Cl)c(N)c(Cl)c2)c2ccc(C(F)(F)F)cc2[n+]1[O-],1.45 µM (active),–
Cc1nnc(SCc2ccc([N+](=O)[O-])cc2)[nH]c1=O,2.31 µM (active),–
CCN(CC)CCCC(C)Nc1cc(/C=C/c2ccccc2Cl)nc2cc(Cl)ccc12 (configuration not stated),3.26 µM (active),–
COc1ccc(OC)c(CCNC(=O)CSc2ccsc2[N+](=O)[O-])c1,0.729 µM (active),–
CC1C/C(=C/c2ccncc2)C(=O)/C(=C/c2ccncc2)C1 (configuration not stated),11.6 µM (active),–
COc1ccc(-n2nc([N+](=O)[O-])c(=NCCc3cccc(C)c3)n2O)cc1,1.3 µM (active),–
CCOC(=O)c1c(C)[nH]c(C)c1S(=O)(=O)N1CCN(c2ccc([N+](=O)[O-])cc2)CC1,7.29 µM (active),–
C=CCn1c(C)cc(C(=O)COc2ccc(C)nc2[N+](=O)[O-])c1C,0.46 µM (active),–
CCc1ccc(S(=O)(=O)Nc2ccc(-c3ccc4nnc(C)n4n3)cc2)s1,–,-30
